Reference: the supplement of paper PMC10981050
Values joined by “and” are separate entries in the source; they are usually repeats but may differ in a detail not shown here. Equal values may be shown once. Where a name gives a salt, the structure may show the parent alone.

How the values were obtained:
Assay in all cases: cell viability relative to vehicle control; higher = less cytotoxic
Conditions in all cases: 10 µM
K562 = system: K562
Summary of the method: (§1)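 Each screen used CRISPR-edited mutant and wild-type clones from four leukaemia lines. Compounds were acoustically dispensed at a single 10 µM dose, and CellTiter-Glo luminescence was read after 48 h with the supernatant first removed. Viability was analysed in Genedata Screener and given as percent of the on-plate vehicle control.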

MARIMO = system: MARIMO
Summary of the method: as §1

MOLM14 = system: MOLM14
Summary of the method: as §1

OCI-AML2 = system: OCI-AML2
Summary of the method: as §1

Compound | cell viability (K562; SRSF2 genotype: SRSF2 P95H/wt) | cell viability (K562; SRSF2 genotype: SRSF2 wt/wt) [%] | cell viability (MARIMO; SRSF2 genotype: SRSF2 P95H/wt) [%] | cell viability (MARIMO; SRSF2 genotype: SRSF2 wt/wt) [%] | cell viability (MOLM14; SRSF2 genotype: SRSF2 P95H/wt) [%] | cell viability (MOLM14; SRSF2 genotype: SRSF2 wt/wt) [%] | cell viability (OCI-AML2; SRSF2 genotype: P95H/wt) [%] | cell viability (OCI-AML2; SRSF2 genotype: wt/wt) [%]
c1coc(CNc2ncnc3[nH]cnc23)c1 [Kinetin (6-Furfuryladenine)] | 94.1% and 107% | 104 | 100 | 113 | 98.4 | 105 | 116 | 97.6
O=C(Nc1c(Cl)cncc1Cl)c1ccc(OC(F)F)c(OCC2CC2)c1 [Roflumilast (Daxas)] | 96.8% and 106% | 105 | 116 | 114 | 105 | 109 | 103 | 96
CC1CCc2c(N3CCC(O)CC3)c(F)cc3c(=O)c(C(=O)O)cn1c23 (configuration not stated) [Nadifloxacin] | 94% and 98.4% | 92.4 | 102 | 105 | 107 | 108 | 114 | 94
COc1ccc(-c2oc3c(CC=C(C)C)c(O[C@@H]4O[C@H](CO)[C@@H](O)[C@H](O)[C@H]4O)cc(O)c3c(=O)c2O[C@@H]2O[C@@H](C)[C@H](O)[C@@H](O)[C@H]2O)cc1 [Icariin] | 94.5% and 104% | 98.7 | 98.7 | 110 | 108 | 104 | 105 | 112
O=C(NOCC(O)CO)c1cc(Br)c(F)c(F)c1Nc1ccc(I)cc1F (configuration not stated) | 81.1% and 89.7% | 83.2 | 41.3 | 37.3 | 50.1 | 36.6 | 40.6 | 45
O=C(Nc1ncc(SCCN2CCCC2)s1)[C@]1(c2ccc(S(=O)(=O)C3CC3)cc2)C[C@H]1C1CCCCC1 | 0.72% and 0.66% | 0.58 | 2.32 | 11.5 | 0.59 | 0.51 | 0.46 | 0.55
Oc1ccc([C@H]2COc3cc(O)ccc3C2)cc1 [Equol] | 90.4% and 101% | 103 | 99.9 | 104 | 95.2 | 104 | 92 | 88.4
CC(C)COc1ccc(CNC(=O)N(Cc2ccc(F)cc2)C2CCN(C)CC2)cc1 [Pimavanserin] | 0.6% and 0.64% | 0.75 | 2.06 | 4.09 | 0.25 | 0.22 | 0.22 | 1.2
CN(Cc1cc(Br)cc(Br)c1N)C1CCCCC1 [Bromhexine HCl] | 96.8% and 96.7% | 92.8 | 86.6 | 99.2 | 96.7 | 99.4 | 92.2 | 98.7
O=[N+]([O-])c1ccc(Nc2ccccc2-c2ccccc2)c2nonc12 | 104% and 97.4% | 95.7 | 96.7 | 109 | 94.2 | 95.2 | 103 | 107
CNC[C@@H](O)c1ccc(O)c(O)c1 [L-Adrenaline (Epinephrine)] | 101% and 90% | 96.3 | 104 | 101 | 87.9 | 99.3 | 115 | 104
CN(CC(=O)N(Cc1ccc(C2CCCCC2)cc1)c1ccc(C(=O)O)c(O)c1)S(=O)(=O)c1c(F)c(F)c(F)c(F)c1F | 38% and 23.1% | 13.9 | 57.8 | 28.6 | 0.63 | 0.38 | 1.74 | 5.48
CNCC[C@@H](Oc1ccccc1C)c1ccccc1 [Atomoxetine HCl] | 111% and 112% | 108 | 100 | 94.9 | 101 | 106 | 115 | 94.6
O=c1[nH]cnc2c1ncn2[C@H]1C[C@H](O)[C@@H](CO)O1 [2'-Deoxyinosine] | 120% and 113% | 116 | 104 | 107 | 105 | 118 | 103 | 111
Cc1cccc(Nc2nc(-c3ccncc3)cs2)c1 | 78.1% and 89.2% | 70.8 | 49.3 | 64.4 | 74.2 | 84.9 | 64.3 | 66.9
CN1CCc2nc(C(=O)N[C@@H]3C[C@@H](C(=O)N(C)C)CC[C@@H]3NC(=O)C(=O)Nc3ccc(Cl)cn3)sc2C1 [Edoxaban] | 98.2% and 93.3% | 92.5 | 95.7 | 102 | 99.4 | 95.6 | 92.9 | 100
CC(C)=CC(=O)O[C@H]1Cc2cc3ccc(=O)oc3cc2OC1(C)C [Decursin] | 89.5% and 93.4% | 90 | 81.6 | 88.5 | 91.1 | 92.5 | 83.7 | 87
Nc1[nH]cnc2ncnc1-2 [Adenine hydrochloride] | 127% and 120% | 105 | 98.5 | 111 | 105 | 108 | 114 | 118
CCNc1nc(Nc2cc(F)c(C(=O)N3CCOCC3)cc2OC)ncc1C(F)(F)F | 102% and 98.9% | 99.2 | 93.3 | 109 | 90 | 103 | 87.8 | 93.7
O=C1Nc2ccc(I)cc2C1=Cc1cc(Br)c(O)c(Br)c1 | 96.6% and 89.4% | 90.1 | 89.9 | 109 | 84.7 | 93.8 | 86.7 | 90.7

Compound | cell viability (K562; SRSF2 genotype: SRSF2 P95H/wt) | cell viability (K562; SRSF2 genotype: SRSF2 wt/wt) [%] | cell viability (MARIMO; SRSF2 genotype: SRSF2 P95H/wt) [%] | cell viability (MARIMO; SRSF2 genotype: SRSF2 wt/wt) [%] | cell viability (MOLM14; SRSF2 genotype: SRSF2 P95H/wt) [%] | cell viability (MOLM14; SRSF2 genotype: SRSF2 wt/wt) [%] | cell viability (OCI-AML2; SRSF2 genotype: P95H/wt) [%] | cell viability (OCI-AML2; SRSF2 genotype: wt/wt) [%]
Cc1ccc(CN(CC(O)COc2cccc3[nH]ccc23)C(C)(C)C)cc1 (configuration not stated) | 71% and 71.5% | 66.8 | 67 | 76.8 | 68 | 74 | 83.4 | 86.2
C=C[C@]1(C)C[C@@H](OC(=O)CSCCN(CC)CC)[C@]2(C)[C@H](C)CC[C@]3(CCC(=O)[C@H]32)[C@@H](C)[C@@H]1O [Tiamulin fumarate] | 85.7% and 84.7% | 89.8 | 93.4 | 91.3 | 94.2 | 93.7 | 88.6 | 96.6
CCN(CC)Cc1ccc2cc(COC(=O)Nc3ccc(C(=O)NO)cc3)ccc2c1 [ITF2357 (Givinostat)] | 1.36% and 7.22% | 1.85 | 4.74 | 9.63 | 0.81 | 0.55 | 1.72 | 3.52
O=c1c(O)c(-c2ccc(O)cc2)oc2cc(O)cc(O)c12 [Kaempferol] | 96.1% and 106% | 108 | 98.1 | 117 | 57.4 | 68 | 81.7 | 67.5
C[C@@H]1CCCC2=CC(=O)[C@@H]3[C@@H](C3(C)C)[C@]21C [Aristolone] | 107% and 96.8% | 101 | 95.8 | 103 | 112 | 99 | 98.3 | 109
O=C1c2ccc(Nc3ccc(F)cc3F)cc2CCc2ccc(OC[C@H](O)CO)cc21 [Skepinone-L] | 84.7% and 79.7% | 77.7 | 91.7 | 100 | 104 | 102 | 77.2 | 73.7
O=S(=O)(N=Cc1c(O)ccc2ccccc12)c1cccs1 | 100% and 99.8% | 95.2 | 100 | 97.3 | 100 | 99 | 101 | 103
COc1ccc(C2=NC(c3ccc(Cl)cc3)C(c3ccc(Cl)cc3)N2C(=O)N2CCNC(=O)C2)c(OC(C)C)c1 (configuration not stated) [Nutlin-3b] | 90.3% and 93.2% | 89.3 | 87.5 | 97.1 | 77.2 | 86.7 | 84.5 | 89.8
O=C(O)c1cccnc1 [Niacin (Nicotinic acid)] | 108% and 98.1% | 109 | 99.3 | 111 | 103 | 101 | 74 | 78.7
Cn1nnc(-c2ccc(-c3ccc(N4C[C@H](CO)OC4=O)cc3F)cn2)n1 [Tedizolid] | 87.1% and 82.2% | 83.3 | 77.3 | 88.1 | 89.4 | 85.5 | 79.9 | 81.6
CCOC(=O)[C@H](CCc1ccccc1)N[C@@H](C)C(=O)N1[C@H](C(=O)O)C[C@@H]2CCC[C@@H]21 [Ramipril (Altace)] | 86.6% and 88.3% | 89.9 | 87.7 | 92.3 | 88.2 | 87.4 | 84.8 | 86.3
OCc1cc(C(O)CNCCCCCCOCCCCc2ccccc2)ccc1O (configuration not stated) [Salmeterol] | 77.8% and 87.8% | 88.4 | 67.7 | 68.6 | 62.8 | 74.9 | 55.2 | 60.2
Cc1ccc(Cl)c(Nc2ccccc2C(=O)O)c1Cl [Meclofenamate sodium] | 97.7% and 99.9% | 96.9 | 97.2 | 96.4 | 96.8 | 98.5 | 105 | 99.4
CN(C)c1ccc2c(c1)Sc1cc(N(C)C)ccc1N2 [TRx0237 (LMTX) mesylate] | 35.5% and 35.7% | 20.9 | 20.4 | 18.9 | 5.72 | 2.96 | 6.33 | 10.7
CN(C)c1ccc(-c2nc3ncc(Cl)c(N4CCN(CC(=O)Nc5nccs5)CC4)c3[nH]2)cc1 | 95.8% and 101% | 95.2 | 96.9 | 109 | 78.9 | 87.5 | 92.4 | 95.1
Cc1c(Nc2ncccc2C(=O)O)cccc1C(F)(F)F [Flunixin meglumin] | 95.8% and 87.2% | 93.9 | 89.8 | 96.2 | 87.4 | 89.4 | 90.4 | 101
CC(C(=O)O)c1ccc(-c2ccccc2)c(F)c1 (configuration not stated) [Flurbiprofen] | 107% and 105% | 103 | 106 | 99 | 104 | 105 | 108 | 102
CC[C@H]1OC(=O)[C@H](C)[C@@H](O[C@H]2C[C@@](C)(OC)[C@@H](O)[C@H](C)O2)[C@H](C)[C@@H](O[C@@H]2O[C@H](C)C[C@H](N(C)C)[C@H]2O)[C@](C)(O)C[C@@H](C)C(=O)[C@H](C)[C@H]2OC(=O)O[C@@]21C [Erythromycin Cyclocarbonate] | 101% and 103% | 92.5 | 98.3 | 101 | 104 | 99.5 | 99 | 101
CCCCN(Cc1ccc(C(=O)NO)cc1)C(=O)Nc1ccccc1 [Nexturastat A] | 23.9% and 35.1% | 45.5 | 6.74 | 21 | 7.82 | 2.04 | 3.08 | 7.67
